Only a selection was taken, and hits are over-represented in it overall.
TDP-43 tox inh = rescues yeast from TDP-43 toxicity; Potency, µM (series often up to 46.1 µM), usual class: activators; 45,000 tested, 0.45% active; AID 1347073; yeast TDP-43 toxicity rescue, BacTiter-Glo growth, 24 h; active = well fitted activation curve with a large enough effect; note: 0% is about no effect; nearly all actives have a fitted effect of over 55% in size
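TDP-43-expressing yeast, pregrown in raffinose, seeded at OD600 0.02 in galactose medium with compound for 24 hr at 30 deg C. Growth read by BacTiter-Glo luminescence, so rescue of toxicity appears as activation.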
Active calls of the source: *; i = inactive. Potency is the fitted concentration of half-maximal effect.

SMILES	TDP-43 tox inh
CC(O)(c1ccc(F)c(F)c1)c1nc(-c2ccc(Cl)cc2)cs1 (stereo not drawn)	i
COc1ccc(NC(=O)c2ccc(NC(=O)C3COc4ccccc4O3)cc2)c(OC)c1 (stereo not drawn)	i
O=C(C1CCCN(S(=O)(=O)c2cc(Cl)ccc2Cl)C1)N1CCCC1 (stereo not drawn)	14µM*
Cc1cc(C)cc(OCC(=O)N(Cc2ccco2)Cc2ccccc2Cl)c1	i
O=C(c1ccc2c(c1)N(Cc1ccccc1)C(=O)c1ccccc1S2(=O)=O)N1CCN(c2ccccn2)CC1	i
Cc1cc(/C=N/NC(N)=S)c(O)c(/C=N/NC(N)=S)c1	i
N#CCCn1cc(C(=O)Nc2ccc([N+](=O)[O-])cc2)c(-c2cccs2)n1	i

Source: PubChem BioAssay (National Center for Advancing Translational Sciences (NCATS))
